Source: PubChem BioAssay
Shown are actives, neighbours in structure and some others; about 4.8% of the full set was active somewhere.
Calb FLC = C. albicans growth inhibition with fluconazole, primary screen, CaCi-2 strain, Alamar Blue fluorescence. actives 0.57% (n = 300,000). growth inhibition, % (no concentration beside the values). C. albicans CaCi-2 (fluconazole-resistant clinical isolate) + fluconazole, 48 h;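 active = growth inhibition above about 58% in most replicates, limit read from the data, passing the limit was not always enough; inconclusive = exactly half the replicates above a set limit; inactive = most replicates below a set limit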;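 note: all wells also contain fluconazole at 8 µg/ml as a sub-toxic cotreatment; 0% = median of DMSO wells and 100% = median of geldanamycin control wells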
CSC inhib = cancer stem cell viability inhibitors, primary screen, luminescence. cancer stem cell-like cells viability. inhibition, % at 7.5 µM. actives 1.1% (n = 300,000); in the data active = inhibition above about 75%; inconclusive = no clear call, values can overlap the other calls; tested in HMLE shEcad cells
Mdm2 MdmX PPI = inhibitors of human Mdm2-MdmX association, primary screen, cell-based, luminescence, split luciferase, SaOS-2, uHTS; SaOS-2 split-luciferase Mdm2/MdmX complementation; actives 3% (n = 330,000); inhibition, % at 8 µM; Protein Mdm4 (Homo sapiens) + E3 ubiquitin-protein ligase Mdm2 (Homo sapiens), …;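 active = inhibition of at least 50% at 8 µM in the primary screen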
Target sequence (O15151 whole entry, looked up): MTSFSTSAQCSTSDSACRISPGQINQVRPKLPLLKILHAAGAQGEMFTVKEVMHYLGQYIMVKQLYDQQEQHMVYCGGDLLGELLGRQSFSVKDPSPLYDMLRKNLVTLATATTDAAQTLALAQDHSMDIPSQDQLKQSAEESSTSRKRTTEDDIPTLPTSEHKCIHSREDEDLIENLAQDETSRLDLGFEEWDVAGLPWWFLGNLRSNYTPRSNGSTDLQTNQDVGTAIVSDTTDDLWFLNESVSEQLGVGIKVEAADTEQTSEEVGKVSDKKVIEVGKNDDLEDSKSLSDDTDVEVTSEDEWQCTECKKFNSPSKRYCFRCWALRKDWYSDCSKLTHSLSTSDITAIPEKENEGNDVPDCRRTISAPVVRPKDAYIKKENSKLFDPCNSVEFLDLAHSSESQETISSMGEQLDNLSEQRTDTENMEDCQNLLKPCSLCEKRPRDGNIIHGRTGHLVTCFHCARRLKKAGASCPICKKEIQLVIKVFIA
Target sequence (Q00987 whole entry, looked up): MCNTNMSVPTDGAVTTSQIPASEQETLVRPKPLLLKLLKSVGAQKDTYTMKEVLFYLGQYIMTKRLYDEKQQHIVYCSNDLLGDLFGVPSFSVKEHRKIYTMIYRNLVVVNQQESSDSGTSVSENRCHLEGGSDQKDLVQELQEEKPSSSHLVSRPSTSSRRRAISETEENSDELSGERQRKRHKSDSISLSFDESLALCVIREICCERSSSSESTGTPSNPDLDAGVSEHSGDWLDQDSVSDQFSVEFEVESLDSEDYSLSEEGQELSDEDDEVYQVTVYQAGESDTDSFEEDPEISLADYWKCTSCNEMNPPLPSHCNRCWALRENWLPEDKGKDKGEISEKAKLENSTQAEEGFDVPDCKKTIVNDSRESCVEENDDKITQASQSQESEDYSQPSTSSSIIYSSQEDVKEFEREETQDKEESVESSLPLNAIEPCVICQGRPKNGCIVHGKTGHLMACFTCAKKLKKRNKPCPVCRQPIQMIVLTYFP
MPTP block = mitochondrial permeability transition pore inhibitors, primary screen, biochemical, isolated mouse mitochondria, absorbance. Ca2+ swelling absorbance, 30 min. AID 602449, 2012. inhibition, % at 10 µM. actives 1.4% (n = 360,000);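 active = inhibition of 50% or more, scaled per plate between neutral and stimulator controls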;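 note: 0% = DMSO wells given calcium and 100% = 1 mM EGTA wells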
Beta cell apopt = inhibitors of cytokine-induced beta cell apoptosis, primary screen, luminescence. INS-1E cytokine-induced death, ATP luminescence, 48 h; percent of positive-control rescue, neutral wells zero. actives 0.8% (n = 300,000). protection from apoptosis, % (no concentration beside the values);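 active = Every replicate reaches about 75%, or at least half do and their mean reaches it too, limit read from the data; inconclusive = At least half of replicates reach the limit but their mean does not; inactive = Under half of replicates reach the limit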;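 note: 0% = cytokine-treated negative control wells and 100% = positive control rescue; higher means more ATP so stronger rescue from cytokine killing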
Mdm2-MdmX conf = Mdm2-MdmX complex disruptors, retested hits, confirmation, luminescence, single concentration. Mdm2-MdmX binding, luminescent assay. actives 55% (n = 10,000). shares compounds with Mdm2 MdmX PPI. inhibition, % at 8 µM; in the data active = inhibition above about 40%
Full FLuc ctr = full-length luciferase signal inhibition, confirmation, counter-screen for Mdm2/MdmX interaction inhibitor project, cell-based, single concentration, SaOS-2. shares compounds with Mdm2 MdmX PPI. SaOS-2 full-length luciferase counterscreen, luminescence. inhibition, % at 8 µM. actives 77% (n = 6,200). AID 504607, 2011;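 active = mean inhibition at 8 µM reaching about 37%, which flags the compound as non-specific, limit read from the data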;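 note: p53-null SaOS-2 cells with luciferase driven by a doxycycline-inducible promoter; compound on cells about two nights before reading with doxycycline added after day one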
* = called active by the depositor; ? = inconclusive; / = not tested or not shown.

SMILES	Calb FLC	CSC inhib	Mdm2 MdmX PPI	MPTP block	Beta cell apopt	Mdm2-MdmX conf	Full FLuc ctr
COc1ccc(NC2=NCCC(=O)N2Cc2cccs2)cc1	22.0	-0.3	27.3	-0.6	-3.6	/	/
CCc1ccc2nc(N(CCCN(C)C)C(=O)c3ccc(S(=O)(=O)N(C)C4CCCCC4)cc3)sc2c1	-3.5	51.8	65.9*	4.4	18.2	47.6*	55.8*
CC(C)[C@@]1(c2ccccc2)ON(c2ccccc2C(F)(F)F)C1=O	/	25.8	37.4	/	-3.0	/	/
CCc1ccc2c(c1)C(=O)c1ccccc1C2=O	-19.4	-9.3	-57.9	1.4	-16.4	/	/
O=[N+]([O-])c1cc2c(cc1/C=N/Nc1nc(Nc3ccccc3)nc(N3CCCCC3)n1)OCO2	-2.8	4.0	63.6*	0.7	10.0	42.5*	37.3*
C=CCn1c(C(C)n2c(-c3cnccn3)nc3ccccc32)nc2ccccc21 (stereo not drawn)	/	/	/	-1.4	/	/	/
CCc1ccc(NC2=CC(=O)C(=O)c3ccccc32)cc1	/	/	69.7*	4.8	/	64.8*	85.0*
Cc1ccc(OCCC(=O)OCC(=O)Nc2ccccc2)cc1	-3.8	-8.7	11.5	-1.8	-8.8	/	/
Cc1ccc(C2=NN(CCC#N)C(=O)CO2)cc1	0.9	-12.5	19.7	-0.9	-1.0	/	/
COc1ccc(S(=O)(=O)N(C)C[C@H]2Oc3c(NC(=O)Nc4ccc(C(F)(F)F)cc4)cccc3C(=O)N([C@H](C)CO)C[C@@H]2C)cc1	/	49.5	51.7*	0.1	13.3	21.9	/
CCOc1cccc(/C=N/NC(=O)c2cc(C3CC3)[nH]n2)c1O	-3.3	127.6*	59.4*	-1.9	95.8*	26.2	/
Cc1ccc(NS(=O)(=O)c2ccc(Cl)nc2)c(C)c1	/	/	12.4	-0.3	/	/	/
CCOC(=O)C1=CCN(S(=O)(=O)c2ccc(C)cc2)C1c1ccc(C(C)C)cc1 (stereo not drawn)	/	/	/	1.8	/	/	/
C=CC[C@H](CC(=O)N[C@H](CO)Cc1ccccc1)C(=O)N[C@H](COC(=O)[C@H](CC=C)CC(=O)OC(C)(C)C)Cc1c[nH]c2ccccc12	/	-6.4	8.9	-0.7	-10.8	/	/
COc1cc2[nH]c(=O)n(CCC(=O)N3CCN(c4cc(Cl)ccc4C)CC3)c(=O)c2cc1OC	10.0	0.0	75.3*	-0.6	6.7	12.6	/
CCCC(=O)N1CCCC(c2cc(C(=O)NCc3cccnc3)no2)C1 (stereo not drawn)	/	/	/	-0.1	/	/	/
CN(CC(=O)NCCc1ccc(S(N)(=O)=O)cc1)S(=O)(=O)/C=C/c1ccccc1	1.6	-8.5	25.8	2.7	-4.5	/	/
O=C(NNC(=O)c1cc(-c2ccc(Cl)cc2Cl)nc2ccccc12)Nc1ccccc1	8.1	-10.8	63.9*	2.7	7.1	37.5	/
c1cncc(CNc2ncnc3ccc(-c4ccoc4)cc23)c1	/	-2.0	70.4*	-2.1	-11.1	69.4*	51.3*
Cc1cc(N2CCN(c3ccc([N+](=O)[O-])c4cccnc34)CC2)c2ccccc2n1	-57.6	2.3	94.5*	20.7	8.7	80.4*	55.5*
CC(C)(C)c1ccc(C(=O)O/N=C(\N)c2ccccc2)cc1	-3.5	0.5	96.8*	-0.6	0.7	87.6*	23.3
Cc1csc(CNc2ncnc3ccc(-c4ccoc4)cc23)c1	/	-4.5	76.1*	1.5	-12.0	73.8*	53.7*
C[C@@H]1CN([C@@H](C)CO)C(=O)Cc2cc(NC(=O)Nc3ccc(F)cc3)ccc2O[C@@H]1CN(C)Cc1ccc(Cl)c(Cl)c1	/	/	100.5*	2.8	66.0	63.2*	56.2*
CN(C)CCn1c(=O)n(Cc2ccccc2)c(=O)c2c3c(sc21)CCCCC3	-3.5	-7.3	-3.3	-1.8	7.8	/	/
COc1ccccc1OCC(O)Cn1c(=N)n(Cc2ccccc2)c2ccccc21 (stereo not drawn)	5.2	7.8	39.0	5.1	32.2	/	/
SMILES	Calb FLC	CSC inhib	Mdm2 MdmX PPI	MPTP block	Beta cell apopt	Mdm2-MdmX conf	Full FLuc ctr
FC(F)(F)c1cccc(NC(=S)N(CCCN2CCCC2)Cc2cccn2Cc2ccc(Cl)cc2)c1	-2.9	130.0*	95.7*	11.8	27.5	53.6*	30.3
Cn1nc(CC(=O)N2CCN(c3ccccc3)CC2)c2ccccc2c1=O	-5.7	-8.1	15.8	0.1	2.1	/	/
C=CCOc1ccccc1CNc1cccc(F)c1	-1.2	2.6	0.9	-1.8	-2.4	/	/
O=C(O)CCn1cc(/C=C2/NC(=S)N(c3ccccc3)C2=O)c(-c2ccccc2)n1	6.8	-8.5	0.2	-0.7	-9.1	/	/
O=C(c1ccccc1)c1ccc(OCCCN2CCCC2)cc1	4.7	61.7	-29.1	0.6	-3.9	/	/
COc1ccc(-c2c[n+](CC(=O)OC3CC(C)CCC3C(C)C)c3n2CCC3)cc1 (stereo not drawn)	88.0*	-2.1	62.9*	0.3	102.5*	31.3	56.6*
COc1ccc(NC(=O)CSc2nc3ccc(Nc4nc(N5CCOCC5)nc(N5CCOCC5)n4)cc3s2)cc1	2.9	39.0	85.1*	1.7	/	49.4*	36.7*
CCN(CC)CCn1c(SCC(=O)NCc2ccccc2)nc2c(sc3ccccc32)c1=O	-10.4	-2.3	74.8*	9.5	-4.0	28.0	/
CCc1ccc(NC(=O)c2cnc(N3CCN(c4ccccn4)CC3)c3ccccc23)cc1	0.0	19.3	63.9*	0.8	44.0	56.0*	59.5*
O=C(NCc1ccc(Cl)c(Cl)c1)c1cc(C2CCCCN2C(=O)c2ccccc2)on1 (stereo not drawn)	/	/	/	0.9	/	/	/
CCC(C)Oc1cc(-c2ccnc(Nc3cccc(Cl)c3)n2)ccn1 (stereo not drawn)	-11.1	-6.5	94.7*	-0.2	-7.8	72.8*	25.4
CC(C)=CCCC1(C)C=Cc2c(c(C)cc3c2[nH]c2cc(O)ccc23)O1 (stereo not drawn)	7.2	92.7*	68.8*	2.7	/	2.6	/
CCOc1ccc2c(c1)sc(N)[n+]2Cc1cc(C)cc2cccnc12	1.3	-6.0	57.9*	41.9	62.9	64.9*	60.0*
O=C(CCCN1C(=O)NC2(CCCC2)C1=O)Nc1ccc(Cl)c(S(=O)(=O)N2CCOCC2)c1	/	/	7.4	-2.0	/	/	/
COC(=O)c1cc(O)cc(OC)c1Oc1cc(C)cc(O)c1C(=O)O	/	57.3	83.5*	-0.4	89.5*	46.0*	19.3
CC(C)(C)C(=O)/C=c1\s/c(=C\c2ccc(-c3ccc([N+](=O)[O-])cc3)o2)c(=O)n1CC(=O)NC(N)=O	-3.6	-6.4	67.9*	1.2	2.1	58.1*	54.4*
Cc1nc(N2CCN(c3ccccn3)CC2)c2c(C)c(C(=O)Nc3c(C)cc(Br)cc3C)sc2n1	-5.4	-0.4	59.1*	0.0	3.7	30.2	/
CC1=NN(c2ccccc2)C(=O)/C1=C/C=C/c1ccc(N(C)C)cc1	-13.8	/	/	24.2	/	/	/
